22 molecules from PubChem BioAssay (EPA / NIEHS) can be followed below.

Inconclusive results are not listed. Activity calls are given as the source filed them. How the source made its calls: active means hit-call score of the fitted dose curve at least 0.9, where 1 is the maximum; inconclusive means response in the unintended direction; inactive means score below 0.9.

Read-out in the first assay: glucuronosyltransferase (UGT1A1), UGT1A1 (gene 54658)
The assay is described as follows: CLD_UGT1A1_48hr: CellzDirect (CLD) Gene Expression Assay for glucuronosyltransferase (UGT1A1) at 48 hours (AID 2283709).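 Further: actives increase expression relative to DMSO so potency refers to induction.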 The gist of the method: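 Human primary hepatocytes dosed daily for two days (0.2% DMSO vehicle), harvested at 48 h. UGT1A1 mRNA induction measured by quantitative nuclease protection assay with chemiluminescence; gain of signal versus DMSO; cytotoxicity flagged from morphology.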
On to `CCS(=O)(=O)c1cccnc1S(=O)(=O)NC(=O)Nc1nc(OC)cc(OC)n1`, for which the molecule was classed as inactive.

As to `CCOCN(C(=O)CCl)c1c(C)cccc1CC`, the molecule was classed as inactive.

As for `C[C@H]1[C@H](c2ccc(Cl)cc2)SC(=O)N1C(=O)NC1CCCCC1`, the result was inactive.

As to `Cc1cc(C)nc(NC(=O)NS(=O)(=O)c2ccccc2C(=O)OC2COC2)n1`, the molecule was called inactive.

For `CCC(C)(NC(=O)c1cc(Cl)c(C)c(Cl)c1)C(=O)CCl` (stereo unspecified), the molecule was classed as inactive.

Read-out in the next assay: sulfotransferase (SULT2A), SULT2A1 (gene 6822)
Put plainly: CLD_SULT2A_48hr: CellzDirect (CLD) Gene Expression Assay for sulfotransferase (SULT2A) at 48 hours (AID 2283710).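 Further: hits raise SULT2A1 transcript above the 0.2% DMSO vehicle baseline.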 The gist of the method: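 Primary human hepatocytes (two donor preparations) dosed daily for two days with chemicals at multiple concentrations, vehicle 0.2% DMSO; SULT2A1 mRNA induction at 48 h by quantitative nuclease protection assay, chemiluminescent read-out, fitted for gain of signal versus DMSO.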
In the case of `COC(=O)c1ccccc1S(=O)(=O)NC(=O)Nc1nc(C)nc(OC)n1`, the outcome was inactive.

For the molecule `CCOC1Oc2ccc(OS(C)(=O)=O)cc2C1(C)C` (stereo unspecified), the outcome was inactive.

In the case of `Clc1ccccc1-c1nnc(-c2ccccc2Cl)nn1`, the molecule was classed as inactive.

In the case of `Oc1ccc(Cl)cc1Cc1ccccc1`, the outcome was inactive.

As for `O=[N+]([O-])/N=C1\NCCN1Cc1ccc(Cl)nc1`, the outcome was inactive.

For the molecule `COC(=O)c1ccccc1S(=O)(=O)NC(=O)N(C)c1nc(C)nc(OC)n1`, the molecule was called inactive.

`N#Cc1c(Cl)c(Cl)c(Cl)c(C#N)c1Cl`: the call was inactive.

For the molecule `CCN(CC)C(=O)SCc1ccc(Cl)cc1`, the result was inactive.

On to `CC(C)N(C(=O)COc1nnc(C(F)(F)F)s1)c1ccc(F)cc1`, for which the molecule was called inactive.

On to `O=[N+]([O-])c1c(Cl)c(Cl)c(Cl)c(Cl)c1Cl`, for which the molecule was classed as inactive.

For `CC(C)(C)C(O)/C(=C\c1ccc(Cl)cc1Cl)n1cncn1` (stereo unspecified), the call was inactive.

Take `O=S(=O)(O)C(F)(F)C(F)(F)C(F)(F)C(F)(F)C(F)(F)C(F)(F)C(F)(F)C(F)(F)F`: the molecule was called inactive.

`O=C(NC(=O)c1c(F)cccc1F)Nc1ccc(OC(F)(F)C(F)OC(F)(F)F)c(Cl)c1` (stereo unspecified): the call was inactive.

With `CCC(C)Nc1c([N+](=O)[O-])cc(C(C)(C)C)cc1[N+](=O)[O-]` (stereo unspecified), the AC50 is 1140 nM (active).

On to `CCCN(CCC)c1c([N+](=O)[O-])cc(C(F)(F)F)cc1[N+](=O)[O-]`, for which the outcome was inactive.

For `O=S1OCC2C(CO1)C1(Cl)C(Cl)=C(Cl)C2(Cl)C1(Cl)Cl` (stereo unspecified), the result was inactive.

`CCS(=O)(=O)c1cccnc1S(=O)(=O)NC(=O)Nc1nc(OC)cc(OC)n1`: the molecule was called inactive.

As for `C[C@H]1[C@H](c2ccc(Cl)cc2)SC(=O)N1C(=O)NC1CCCCC1`, the call was inactive.

Consider `Cc1cc(C)nc(NC(=O)NS(=O)(=O)c2ccccc2C(=O)OC2COC2)n1`, for which the molecule was called inactive.

As for `CC1(c2ccc(Oc3ccccc3)cc2)OC(=O)N(Nc2ccccc2)C1=O` (stereo unspecified), the AC50 is 1890 nM (active).

As to `CCC(C)(NC(=O)c1cc(Cl)c(C)c(Cl)c1)C(=O)CCl` (stereo unspecified), the call was inactive.
